PubChem BioAssay (NCI)
The panel holds about 83,000 compounds, 20% with a hit somewhere; the sample as a whole holds those more often.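 Values shown are percent growth following 48 h exposure of cells in 96-well plates to a single concentration of compound; below 10 was considered active.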 Unmarked numbers belong to inactive results. Active and inactive are the calls of the source.

Key:
Assay in all cases: NCI-60 one-dose screen, 48 h (100 = growth as untreated, 0 = no growth, -100 = all killed)
Conditions in all cases: 10 µM unless noted
[1] = test system: DU-145 prostate
[2] = test system: K-562 leukemia
[3] = test system: MALME-3M melanoma
[4] = test system: MDA-MB-231 breast
[5] = test system: RXF 393 renal
[6] = test system: SF-268 CNS
[7] = test system: SF-295 CNS
[8] = test system: SF-539 CNS
[9] = test system: UACC-257 melanoma
[10] = test system: M14 melanoma
[11] = test system: HCT-15 colon
[12] = test system: HT29 colon
[13] = test system: SNB-75 CNS
[14] = test system: SNB-19 CNS
[15] = test system: U251 CNS
[16] = test system: PC-3 prostate
[17] = test system: SK-MEL-5 melanoma
[18] = test system: UACC-62 melanoma
[19] = test system: LOX IMVI melanoma
[20] = test system: SK-MEL-28 melanoma

SMILES	growth [1]	growth [2]	growth [3]	growth [4]	growth [5]	growth [6]	growth [7]	growth [8]	growth [9]	growth [10]	growth [11]	growth [12]	growth [13]	growth [14]	growth [15]	growth [16] [%]	growth [17]	growth [18]	growth [19]	growth [20]
O=[N+]([O-])c1ccc(Sc2cccc[n+]2[O-])c2nonc12	50%	-21.7% (active)	100%	90.4%	54.5%	58.9%	89.9%	93.6%	91.5%	71.3%	73.1%	78.2%	80.7%	88.3%	2.22% (active)	41.8	72.3%	50.6%	2.14% (active)	23.8%
Cn1c(=O)c2[nH]c(NN)nc2n(C)c1=O	123%	100%	135%	116%	123%	108%	108%	111%	119%	102%	97.2%	105%	89.6%	110%	105%	101	105%	114%	101%	103%
CC(=O)N1N=C(c2ccc(Nc3nc(Nc4ccc(F)cc4)nc(Nc4ccc(F)cc4)n3)cc2)CC1c1cccc([N+](=O)[O-])c1 (stereo not given)	106%	76.7%	91.3%	84.6%	81.4%	103%	482%	92.9%	115%	94.1%	91.7%	48.5%	21.8%	92.5%	86.7%	70.9	78.8%	92.6%	87.9%	74.4%
N#Cc1c(N)nc(NCCO)nc1-c1ccc(F)cc1	113%	91.4%	108%	104%	93.5%	103%	99.1%	98.6%	90.6%	105%	99.9%	95.9%	79.2%	104%	90.2%	92.9	95%	95%	90.8%	112%
N#C/C(=C\c1ccc(Br)cc1)n1nnc2cc(F)c(F)cc21	15.6%	9.36% (active)	65.7%	15%	2.12% (active)	33.8%	98.6%	-2.33% (active)	50.6%	18.1%	11.1%	13.2%	12.8%	50.5%	30%	31.2	44.8%	13.3%	-49.1% (active)	42.8%
Nc1cc2c3c(cccc3c1)C(=O)N(CCN1CCCC1)C2=O	28.4%	14.7%	41.5%	55.2%	48.2%	33.7%	44.5%	29%	51.3%	49.4%	30.3%	26.2%	48%	41.9%	28.9%	40.8	9.37% (active)	26.6%	11.9%	62.3%
COc1ccc2c(c1)O/C(=C/c1ccc(OCC(=O)c3ccccc3)cc1)C2=O	118%	80.7%	96.3%	84.4%	109%	117%	137%	107%	125%	99.3%	111%	110%	120%	108%	108%	96.2	125%	96.3%	108%	132%
CN1CCN(C(=O)c2c3c(n4ccccc24)C(=O)c2ncccc2C3=O)CC1	56.8%	54.1%	72.1%	79.5%	60.8%	52.9%	73.5%	58%	97.7%	49%	46%	93.3%	39.9%	50.4%	66.5%	54.8	65.6%	39.3%	30.3%	103%
N#Cc1nc(C#N)c(Sc2ccccc2)c(Sc2ccccc2)c1Sc1ccccc1	-47.8% (active)	-41.2% (active)	-20.6% (active)	-32.7% (active)	-38.7% (active)	-67.6% (active)	1.87% (active)	-86.6% (active)	-59.2% (active)	-28.9% (active)	-53.7% (active)	-67.2% (active)	-61.2% (active)	-45.7% (active)	-81.9% (active)	21.5	-93.2% (active)	-57.2% (active)	-79.2% (active)	-84.3% (active)
Cc1cc(Cl)ccc1Nc1nc(C(F)(F)F)ccc1C(=O)N/N=C/c1ccc(N(C)C)cc1	40.3%	18.9%	22.1%	22%	-4.86% (active)	31.8%	-7.53% (active)	41.4%	30%	33.9%	15.9%	32.5%	65.1%	42%	16.2%	30.3	12.9%	9.47% (active)	27%	45.2%
CN1CCN(CCCOc2ccc3nc(Nc4ccc(F)c(F)c4)ccc3c2)CC1	39.9%	-30.3% (active)	3.13% (active)	-31.6% (active)	48.6%	46.5%	-51.4% (active)	14.3%	-52.9% (active)	-53.1% (active)	-29.3% (active)	-36.2% (active)	24.3%	26.5%	13.7%	22.5	-6.85% (active)	-67.1% (active)	-89.5% (active)	-67.4% (active)
Cc1ccc(Cc2cnc(NC(=O)c3ccc4noc(-c5ccccc5)c4c3)s2)cc1	102%	91.2%	106%	94.8%	-4.67% (active)	98.9%	95.9%	94.7%	99.3%	93.4%	88.6%	65.3%	94.1%	92.2%	96.3%	75.2	94.9%	77%	93.1%	99%
Cc1nn(-c2ccccc2)c(Cl)c1/C=C(/NC(=O)c1ccccc1)c1nc2ccccc2[nH]1	117%	88.4%	48.9%	85.5%	119%	104%	92.9%	110%	90.1%	70%	94.1%	75.3%	96.9%	101%	92.4%	78	107%	75%	96.8%	83.6%
c1ccc(Nc2nc(-c3ccccn3)cs2)nc1	26.5%	17.2%	9.26% (active)	38.9%	-18.8% (active)	20.7%	11.9%	0.697% (active)	11.5%	-32.8% (active)	20.1%	27.4%	42.7%	18.6%	7.62% (active)	38	11%	-14.6% (active)	1.84% (active)	50.3%
COc1cc2c(cc1-c1c(C)noc1C)ncc1nc(C3CCC(F)(F)CC3)n(C3CCC(OC(F)F)CC3)c12 (stereo not given)	73.3%	41.5%	48.2%	37.8%	75.5%	72.7%	68.1%	61.8%	38.8%	55.1%	36.1%	31.6%	15.1%	67.2%	77.7%	41.8	43.7%	32%	35.2%	66.6%
